PubChem BioAssay AID1508607 (The Scripps Research Institute Molecular Screening Center, 2020)
Out of some 2,300 compounds screened, about 20 (0.9%) were called active. Shown is part of a subset that was picked to be rich in actives. Values without a mark were called inactive.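 Rule for the calls: active = mean percent activation across replicates above the counterscreen hit cutoff of 9.17%; inactive = the rest.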

These compounds were tested against Glucose-dependent insulinotropic receptor (Homo sapiens) (UniProt Q8TDV5) (assay: GPR119 activators in beta-arrestin cells, confirmation, counter-screen for GPR151 activator project, cell-based, PathHunter beta-arrestin, luminescence, set 2 (AID 1508607;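 note: 0% = median of sample wells and 100% = wells given EA reagent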)). Details: 90 min, at 11.2 µM, stronger effect = higher value.
Glucose-dependent insulinotropic receptor (Homo sapiens), sequence (Q8TDV5 whole entry, looked up): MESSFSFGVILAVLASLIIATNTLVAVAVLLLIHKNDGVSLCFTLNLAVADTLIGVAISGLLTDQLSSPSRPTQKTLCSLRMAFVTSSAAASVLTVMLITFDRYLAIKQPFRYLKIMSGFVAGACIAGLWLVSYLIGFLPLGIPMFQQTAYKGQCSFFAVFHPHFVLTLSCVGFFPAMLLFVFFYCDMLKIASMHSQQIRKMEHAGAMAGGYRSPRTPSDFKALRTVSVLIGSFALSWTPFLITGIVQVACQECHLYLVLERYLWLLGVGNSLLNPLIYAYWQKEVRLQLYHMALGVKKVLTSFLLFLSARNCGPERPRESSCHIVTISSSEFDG
`CC1=NNC(=O)C1CCC(=O)N/N=C(\C)c1ccc(C)cc1` (stereo not given) showed an activation of -4.69%.
With `CCC(C(=O)N1CCOCC1)n1c2ccccc2c2cn[nH]c(=O)c21` (stereo not given) the activation was -3.25%.
Work on `O=C(O)c1cc([N+](=O)[O-])ccc1C(=O)Nc1cccc2ccccc12` yielded an activation of -0.79%.
`COc1ccc(N2CCN(C(=O)c3ccc(SCc4ccccc4F)c([N+](=O)[O-])c3)CC2)cc1` gave an activation of 0.52%.
With `COc1ccc(CCn2c(-c3ccc(Cl)cc3)csc2=Nc2ccc(F)cc2)cc1OC` the activation was 0.18%.
In the case of `COc1ccc(-n2ncc3c(Nc4cc(OC)ccc4OC)ncnc32)cc1`, the activation is reported as 4.1%.
Work on `Cc1cccc(Cn2c(=O)c3ccccc3n3nncc23)c1` yielded an activation of 3.36%.
Work on `O=C(NCCSCc1ccccc1)c1ccc[nH]c1=S` yielded an activation of 2.53%.
With `COC(=O)c1cn(-c2ccccc2)nc1-c1ccc(F)cc1` the activation was 0.06%.
Compound `CCOC(=O)c1cc(-c2ccccc2)sc1NC(=O)c1ccc(OC)c(OC)c1` has an activation of -1.86%.
`COc1cc(/C=C2/C(=N)N3OC(C)=CC3=NC2=O)ccc1OCCOc1ccc(C)cc1` showed an activation of 2.89%.
`Cc1n[nH]c(C)c1S(=O)(=O)NCc1ccc(F)cc1` gave an activation of -0.09%.
With `CCOC(=O)c1nc(NCc2ccccc2)c2ccccc2n1` the activation was 2.75%.
`O=C(CCc1nnc2n(Cc3ccccc3)c(=O)c3ccccc3n12)NCCN1CCCC1` was tested, and the activation was -0.83%.
For `CCc1ccc(NC(=O)Cn2nnc(C(=O)OC)c2C(=O)OC)cc1`, the activation was -0.08%.
In the case of `CCOc1ccc(/C=C2\SC(=S)N(CC(=O)Nc3ccc(O)cc3)C2=O)cc1`, the activation is reported as -3.84%.
With `COc1ccc(C(=O)Nn2c(-c3ccc(F)cc3)nc3ccccc3c2=O)cc1Br` the activation was -2.33%.
For `Cc1ccc(S(=O)(=O)N2CCN3C(=O)[C@H](Cc4ccc(Cl)cc4)NC(=O)[C@H]3C2)cc1`, the activation was 1.14%.
In the case of `COc1cc(Nc2ccnc(Nc3ccc(N4CCOCC4)cc3)n2)cc(OC)c1OC`, the activation is reported as 7.31%.
`CCOc1cc(/C=C2/C(=N)N3OC(C)=CC3=NC2=O)ccc1OCc1ccc2c(c1)OCO2` was tested, and the activation was 2.7%.
Work on `CCCCNC(=O)c1ccc(C)c(N2CCCC2=O)c1` yielded an activation of 0.14%.
For `COc1ccc(CCNc2ccnc(Nc3ccc(-n4ccnc4)cc3)n2)cc1`, the activation was 12.4% (active).
Work on `COc1cc(S(=O)(=O)N2CCN(c3ccc(C)c(C)c3)CC2)ccc1F` yielded an activation of 1.41%.
Compound `CC1Oc2cccnc2N(Cc2cccc(C#N)c2)C1=O` (stereo not given) has an activation of 0.9%.
Compound `COCC1CCN(c2nc3nonc3nc2NC2CCCC2)CC1` has an activation of 2.9%.
`CCOC(CNc1ncnc2sc(C)c(C)c12)OCC` showed an activation of 0.97%.
In the case of `COCCNC(=O)c1cccc(OC2CCN(Cc3cc4ccccc4o3)CC2)c1`, the activation is reported as 0.69%.
For `Cn1ccnc1C(=O)C1CCCN(C(=O)CCc2nnc(-c3ccccc3)o2)C1` (stereo not given), the activation was 2.54%.
For `COc1ccc(C(=O)N/N=C/c2ccc(O)cc2O)cc1OC`, the activation was 1.94%.
`O=C(CC(c1ccccc1)c1ccccc1)N1CCN(c2cccc(Cl)c2)CC1` was tested, and the activation was -2.36%.
For `Cc1c(Cl)cccc1NS(=O)(=O)c1c(C(C)C)cc(C(C)C)cc1C(C)C`, the activation was 9.78% (active).
`C=CCOc1ccc(/C=C2\NC(=S)N(c3ccc(OC)cc3)C2=O)cc1` gave an activation of 1.06%.
`Clc1nc(NCc2ccccc2)c2ncn(-c3ccccc3)c2n1` showed an activation of -3.84%.
`CCOc1ccccc1CNCc1c(C(=O)O)c(C)n(Cc2cccc(Cl)c2)c1C` gave an activation of -3.17%.
Work on `COc1ccc(/C(C)=N/NC(=O)C(C)Nc2ccc(Cl)cc2)cc1` (stereo not given) yielded an activation of -2.32%.
For `N#CC1=C2SCN(Cc3ccccc3)CN2C(=O)CC1c1cccc(F)c1` (stereo not given), the activation was -1.21%.
`CC1CC(C)CN(C(=O)Cn2cc(C=O)c3ccccc32)C1` (stereo not given) was tested, and the activation was 0.05%.
With `CCC(=O)N1CCc2cc(S(=O)(=O)NCCN(CC)c3ccccc3)ccc21` the activation was -1.16%.
In the case of `CCc1nnc2c3c4c(sc3nc(CC)n12)CCCC4`, the activation is reported as -1.48%.
For `O=C(CN1C(=O)C(c2ccccc2)=NC12CCCC2)Nc1ccccc1`, the activation was -0.92%.
Compound `COc1ccc(NC(=O)N2CCC(CN3CCc4ccccc4C3)CC2)cc1` has an activation of -2.3%.
Work on `CCOC(=O)c1c(NC(=O)CSc2c[nH]c3ccccc23)sc2c1CCCCC2` yielded an activation of 4.28%.
`COc1ccc(Cn2c(C)c(C)n3c4c(=O)n(CCCO)c(=O)n(C)c4nc23)cc1` showed an activation of 1.31%.
Work on `CCSc1nnc(CSc2ncccn2)n1-c1ccccc1` yielded an activation of -3.02%.
With `O=C1N[C@H](Cc2ccc(O)cc2)C(=O)N2CCN(Cc3cnn(-c4cccc(Cl)c4)c3)C[C@H]12` the activation was 3.76%.
